# PD-1 reversal: reversal of PD-1 mediated T-cell inhibition; primary human CD4 T cells, PD-L1 beads, CellTiter-Glo 96 h; activation, % (concentration not given with the values); 29,000 tested, under 10 active; AID 2316; call rule not given here;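 also: 0% = median vehicle wells and 100% = positive control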
# NOMO-1 viab: STK33 inhibitor candidate reducing NOMO-1 cell viability. NOMO-1 AML viability, CellTiter-Glo luminescence, 72 h. inhibition, % (concentration not given with the values). actives 7.5% (n = 37,000). AID 2330; in the data active = inhibition above about 80%; inconclusive = no clear call, values can overlap the other calls
# MITF inhib: inhibitors of MITF | TRPM1 promoter luciferase, luminescence, 24 h | inhibition, % (no concentration beside the values) | actives 0.28% (n = 37,000) | AID 2240; in the data active = inhibition above about 85%; inconclusive = no clear call, values can overlap the other calls; inactive = below about 68%;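 also: human melanocyte line stably carrying TRPM1 promoter luciferase reporter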
# Shh pathway inh: Sonic Hedgehog pathway inhibition | Shh-LIGHT2 Gli-luciferase reporter, 30 h | inhibition, % (test concentration not listed) | actives 2.1% (n = 22,000) | AID 2313;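 active = mean inhibition across valid replicates above about 65%, limit read from the data; inconclusive = mean under the limit, yet half or more replicates past it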;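 also: pathway switched on by Shh-conditioned medium diluted 1 in 25 in low serum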
# The depositor's hits bear a star; ? = inconclusive; . = not tested or not shown. In the library only some 8.1% were active in any assay of this set; here they are far more common.
SMILES,PD-1 reversal,NOMO-1 viab,MITF inhib,Shh pathway inh
C[C@@H]1CN([C@@H](C)CO)C(=O)c2cccc(NS(=O)(=O)c3ccc(F)cc3)c2O[C@H]1CN(C)Cc1ccc(C(=O)Nc2ccccc2N)cc1,-0.5,45.3,-2.2,.
CC1(C)CC[C@@]2(C(=O)O[C@@H]3O[C@H](CO)[C@@H](O)[C@H](O)[C@H]3O)C(C1)C1=CCC3[C@@]4(C)CC[C@@H](O[C@@H]5O[C@H](C(=O)O)[C@@H](O[C@@H]6OC[C@@H](O)[C@H](O)[C@H]6O)[C@H](O)[C@H]5O)C(C)(C)C4CC[C@@]3(C)[C@]1(C)C[C@H]2O (some centres undefined),0.4,14.8,-8.0,-9.7
COc1ccc(-c2coc3cc(O)ccc3c2=O)c(OC)c1,.,-1.9,-5.8,80.0*
C[C@@H]1CN([C@@H](C)CO)C(=O)Cc2cc(NC(=O)CCC(F)(F)F)ccc2O[C@@H]1CN(C)S(=O)(=O)c1ccc(F)cc1,0.2,24.2,7.1,-17.7
CCOC(=O)C1CCN(S(=O)(=O)Cc2ccccc2)C1=O (centres undefined),-0.4,112.0*,-18.4,7.6
C[C@H]1CN([C@@H](C)CO)C(=O)Cc2cc(NC(=O)Nc3ccc(F)cc3)ccc2O[C@H]1CN(C)Cc1ccc(C(=O)Nc2ccccc2N)cc1,-2.0,128.3*,29.9,.
COc1ccc(S(=O)(=O)N(C)C[C@H]2Oc3c(NC(=O)Nc4ccc(C(F)(F)F)cc4)cccc3C(=O)N([C@@H](C)CO)C[C@@H]2C)cc1,2.0,112.3*,-23.1,-91.9
C[C@H]1CN([C@@H](C)CO)C(=O)c2cccc(NC(=O)Nc3ccc(F)cc3)c2O[C@H]1CN(C)Cc1ccc(Cl)c(Cl)c1,-1.0,40.6,22.1,-6.1
COc1ccc(OC)c(NC(=O)COc2ccc(C(=O)Nc3ccc(Cl)cc3)cc2)c1,.,8.0,4.2,.
COC(=O)c1ccccc1NC(=O)CSc1nnnn1-c1cccc2ccccc12,0.5,-1.1,16.4,.
Oc1cc(C2CCCCC2)cc(C2CCCCC2)c1,-7.1,137.2*,40.4,.
COc1ccc(S(=O)(=O)N(C)C[C@H]2Oc3c(NC(=O)Nc4ccc(C(F)(F)F)cc4)cccc3C(=O)N([C@@H](C)CO)C[C@H]2C)cc1,-5.7,120.8*,38.6,-62.1
CSc1ccccc1NC(=O)CN(C1CCCCC1)S(=O)(=O)c1ccc(F)cc1,-2.0,46.4,-5.5,.
CC(C)NC(=O)Nc1ccc2c(c1)C(=O)N([C@H](C)CO)C[C@H](C)[C@H](CN(C)Cc1ccc(C(F)(F)F)cc1)OCCCC[C@@H](C)O2,1.7,40.0,13.7,.
COc1ccc(OC)c(NC(=O)c2ccc(CSc3ncnc4nc[nH]c34)cc2)c1,0.7,41.6,33.1,68.4*
C=C1C(=O)O[C@H]2C1C[C@@H](OC(C)=O)[C@@]1(C)[C@@H](OC(C)=O)C[C@@H](OC(C)=O)C(=C)[C@H]21 (some centres undefined),-12.6,120.4*,10.5,50.9
Cc1cc(C)c(S(=O)(=O)NCC(=O)Nc2ccc(C(C)C)cc2)c(C)c1,-5.7,94.5*,5.8,.
C[C@@H]1CCCCO[C@@H](CN(C)Cc2ccc(Cl)c(Cl)c2)[C@@H](C)CN([C@H](C)CO)C(=O)c2cc(NC(=O)C3CCCCC3)ccc2O1,-2.4,114.2*,49.8,.
C[C@H](CO)N1C[C@H](C)[C@H](CN(C)Cc2ccncc2)Oc2ccc(NC(=O)Nc3ccc(C(F)(F)F)cc3)cc2C1=O,-0.5,86.4*,12.0,13.4
COc1cc(-c2cc(OC)c(C)cc2OC)c(OC)cc1C,0.1,18.7,-0.5,-5.5
C[C@@H]1CN([C@H](C)CO)C(=O)c2cc(NC(=O)Nc3ccc(C(F)(F)F)cc3)ccc2O[C@H]1CN(C)Cc1ccc(C(F)(F)F)cc1,-10.0,114.4*,15.2,3.6
C[C@H](CO)N1C[C@H](C)[C@H](CN(C)S(=O)(=O)c2ccc(F)cc2)Oc2ccc(NC(=O)Nc3ccc4c(c3)OCO4)cc2CC1=O,0.1,126.3*,28.3,-55.1
Cc1ccc(CNC(=O)C2c3ccccc3Oc3ccccc32)cc1,-0.1,12.4,11.1,-7.0
C[C@H](CO)N1C[C@H](C)[C@@H](CN(C)Cc2ccc(Cl)c(Cl)c2)Oc2c(NC(=O)Nc3ccc(F)cc3)cccc2C1=O,-3.5,98.7*,19.8,-3.5
CCCc1ccc(-c2cc(C(=O)NCc3cnn(C)c3)c3ccccc3n2)cc1,-1.7,32.0,-62.9,.
SMILES,PD-1 reversal,NOMO-1 viab,MITF inhib,Shh pathway inh
COc1ccc(NC(=O)COc2ccc(Br)cc2C)c([N+](=O)[O-])c1,-4.9,33.3,-0.2,.
C[C@H](CO)N1C[C@H](C)[C@H](CN(C)Cc2ccc3c(c2)OCO3)Oc2ccc(NC(=O)Nc3ccc4c(c3)OCO4)cc2C1=O,0.2,93.4*,1.3,19.2
COc1ccc(-c2coc3cc(O[C@@H]4O[C@H](CO)[C@@H](O)[C@H](O)[C@H]4O)cc(O)c3c2=O)cc1,0.6,11.0,-2.0,-16.1
COc1ccc(CN(C)C[C@@H]2Oc3c(NC(=O)Nc4ccc(OC)cc4)cccc3C(=O)N([C@H](C)CO)C[C@H]2C)cc1,.,64.7,20.6,16.1
C[C@@H]1CN([C@@H](C)CO)C(=O)c2cccc(NC(=O)c3nc4ccccc4s3)c2O[C@@H]1CN(C)S(=O)(=O)c1ccccc1,0.0,102.1*,37.4,-44.4
C[C@@H]1CN([C@H](C)CO)C(=O)c2cc(NS(=O)(=O)c3cccs3)ccc2O[C@@H]1CN(C)Cc1ccc(C(=O)Nc2ccccc2N)cc1,-2.5,110.1*,24.8,.
C[C@H](CO)N1C[C@H](C)[C@H](CN(C)Cc2ccc(C(=O)Nc3ccccc3N)cc2)Oc2ccc(NS(=O)(=O)c3cccs3)cc2C1=O,-2.1,109.2*,23.8,.
CN1C(=O)c2ccc(NC(=O)CCn3cnc4ccccc4c3=O)cc2C1=O,0.7,-11.1,-13.0,.
Cc1cc(C)c(S(=O)(=O)N2CCN(CC(O)COc3ccc4ccccc4c3)CC2)c(C)c1 (centres undefined),-1.5,22.8,43.4,.
COc1ccc(NC(=O)Nc2ccc3c(c2)CC(=O)N([C@@H](C)CO)C[C@H](C)[C@H](CN(C)S(=O)(=O)c2ccc(C)cc2)O3)cc1,.,128.0*,42.4,-23.1
CC(C)(C)NC(=O)CSc1nnc(-c2ccco2)n1-c1ccccc1,0.5,35.4,-4.7,.
COC(=O)COc1cccc(NC(=O)c2ccccc2I)c1,.,109.6*,0.4,.
O=c1c(O)c(-c2ccc(O)cc2)oc2cc(OC3O[C@H](CO)[C@@H](O)[C@H](O)[C@H]3O)cc(O)c12 (some centres undefined),0.3,17.8,-9.3,25.1

# Screening data deposited in PubChem BioAssay by Broad Institute.
